We go through 14 compounds from PubChem BioAssay (NCI).

Compounds without any hit were thinned out: in the full panel of roughly 83,000, 20% have a hit.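 Testing used 96-well plates and a 48-hour single-concentration exposure. Example: -40 means 40% of the starting cells died.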 Unmarked numbers belong to inactive results. Active and inactive are the calls of the source. How the source made its calls: active means growth percent below 10; inactive means the rest.

Some test systems named below: NCI-H23 lung; NCI-H226 lung; NCI-H322M lung; HOP-62 NSCLC; NCI-H460 lung; HOP-92 NSCLC; NCI-H522 lung; A549/ATCC NSCLC; 786-0 renal; COLO 205 colon.
Common to all, as to assay: NCI-60 one-dose screen, 48 h (100 = growth as untreated, 0 = no growth, -100 = all killed)
Settings in all cases: 10 µM

With `CC(=O)c1ccc(NCn2nc(-c3ccc(Cl)cc3)oc2=S)cc1`, the growth was 104% in the experiment with NCI-H23 lung; 106% in the experiment with NCI-H226 lung; 110% with NCI-H322M lung; 69.9% in the experiment with HOP-62 NSCLC; 106% in the experiment on NCI-H460 lung; 104% in the experiment with HOP-92 NSCLC. For the same compound, the growth in the experiment on NCI-H522 lung was 92%; in the experiment on A549/ATCC NSCLC, 79.2%; in the experiment on 786-0 renal, 105%; with COLO 205 colon, 107%.

As for `Nc1nc2c(nnn2C2CC(O)C(CO)O2)c(=O)[nH]1` (stereo not given), the growth in the experiment with NCI-H23 lung was 45%; in the experiment with NCI-H226 lung, 50%; in the experiment with NCI-H322M lung, 52%; in the experiment on HOP-62 NSCLC it was 69%; in the experiment on NCI-H460 lung it was 54.3%; in the experiment with HOP-92 NSCLC, 43.7%. Also, the growth in the experiment on NCI-H522 lung is 24.4%; in the experiment with A549/ATCC NSCLC it was 76.2%; in the experiment on 786-0 renal, 50.7%; in the experiment with COLO 205 colon, 11.9%.

On to `O=C(COCc1c(-c2ccccc2)no[n+]1[O-])Nc1nc(-c2ccc(Cl)cc2)cs1`, for which the growth in the experiment with NCI-H23 lung was 93.6%; with NCI-H226 lung, 90.4%; in the experiment with NCI-H322M lung, 104%; in the experiment with HOP-62 NSCLC, 96.5%; in the experiment on NCI-H460 lung, 106%; in the experiment on HOP-92 NSCLC, 86.8%. The growth in the experiment with NCI-H522 lung is 81.1%; in the experiment with A549/ATCC NSCLC, 105%; with 786-0 renal, 120%; in the experiment on COLO 205 colon it was 113%.

For the compound `CCOC(=O)c1cc(-c2ccccc2)nc(N)n1`, the growth was 99.5% in the experiment on NCI-H23 lung; 89.5% in the experiment on NCI-H226 lung; 99% with NCI-H322M lung; 96.1% with HOP-62 NSCLC; 104% with NCI-H460 lung; 78.1% in the experiment with HOP-92 NSCLC. Besides, the growth was 95.5% in the experiment with NCI-H522 lung, 102% in the experiment with A549/ATCC NSCLC, 108% in the experiment with 786-0 renal and 114% in the experiment on COLO 205 colon.

For `C#CCNCCCN1C(=O)c2ccc3c4c(ccc(c24)C1=O)C(=O)N(CCCNCC#C)C3=O`, the growth is -45% (active) with NCI-H23 lung; -48.6% (active) in the experiment on NCI-H226 lung; -94.4% (active) with NCI-H322M lung; -67.8% (active) in the experiment on HOP-62 NSCLC; -78.5% (active) in the experiment with NCI-H460 lung; -26.3% (active) in the experiment with HOP-92 NSCLC. In addition, the growth in the experiment on NCI-H522 lung was -78.4% (active); with A549/ATCC NSCLC, -72.3% (active); in the experiment on 786-0 renal, -56.9% (active); in the experiment on COLO 205 colon, -86.7% (active).

`C/C(=N/NC(=O)c1sc(=S)n(C)c1N)c1cc2cc(Cl)ccc2o1`: the growth is 97.9% in the experiment with NCI-H23 lung; 102% with NCI-H226 lung; 88.1% in the experiment with NCI-H322M lung; 96.5% with HOP-62 NSCLC; 89% in the experiment on NCI-H460 lung; 114% with HOP-92 NSCLC. The growth in the experiment on NCI-H522 lung is 88.6%; in the experiment with A549/ATCC NSCLC, 8.04% (active); with 786-0 renal, 106%; in the experiment on COLO 205 colon, 104%.

In the case of `NC1CCC(Nc2nc(NCc3ccc(-c4ccccc4O)nc3)c3ncn(C4CCCC4)c3n2)CC1` (stereo not given), the growth in the experiment with NCI-H23 lung was -50.2% (active); in the experiment on NCI-H226 lung it was -3.35% (active); with NCI-H322M lung, 10.1%; with HOP-62 NSCLC, -9.04% (active); with NCI-H460 lung, -8.3% (active); with HOP-92 NSCLC it was -17.7% (active). Also, the growth with NCI-H522 lung is -55.2% (active); in the experiment with A549/ATCC NSCLC, -25.2% (active); in the experiment with 786-0 renal, -38.3% (active); with COLO 205 colon, -70.4% (active).

Turning to `O=C(Nc1cccc(C(F)(F)F)c1)C(Cl)Cl`, the growth with NCI-H23 lung was 94.1%; with NCI-H226 lung it was 101%; with NCI-H322M lung, 87.5%; in the experiment with HOP-62 NSCLC, 96.5%; in the experiment on NCI-H460 lung it was 102%; in the experiment on HOP-92 NSCLC it was 81.7%. Also, the growth is 98.2% in the experiment with NCI-H522 lung, 98% in the experiment on A549/ATCC NSCLC, 101% in the experiment with 786-0 renal and 101% in the experiment on COLO 205 colon.

Turning to `O=C(O)c1ccccc1C(=O)c1cccc2c(F)cccc12`, the growth in the experiment on NCI-H23 lung is 102%; with NCI-H226 lung, 97.4%; in the experiment on NCI-H322M lung, 108%; with HOP-62 NSCLC it was 105%; in the experiment on NCI-H460 lung, 115%; with HOP-92 NSCLC, 83%. The growth with NCI-H522 lung is 103%; in the experiment on A549/ATCC NSCLC, 96.9%; in the experiment on 786-0 renal, 104%; with COLO 205 colon, 102%.

Turning to `COc1ccc(-c2nnc(COc3ccc(NC(=O)Nc4ccccc4)cc3F)o2)cc1`, the growth in the experiment with NCI-H23 lung was 92.4%; in the experiment with NCI-H226 lung, 95.2%; with NCI-H322M lung, 90.1%; with HOP-62 NSCLC it was 89.2%; in the experiment with NCI-H460 lung, 84.4%; in the experiment on HOP-92 NSCLC, 52.2%. Moreover, the growth in the experiment on NCI-H522 lung is 52.5%; with A549/ATCC NSCLC, 93.3%; in the experiment on 786-0 renal, 79.1%; in the experiment on COLO 205 colon, 110%.

Consider `COc1ccc(CCc2nc3cc(-c4c(C)noc4C)ccc3n2CCN2CCOCC2)cc1`, for which the growth in the experiment on NCI-H23 lung was 49.5%; with NCI-H226 lung, 48.3%; in the experiment on NCI-H322M lung, 75.8%; in the experiment on HOP-62 NSCLC it was 40.2%; with NCI-H460 lung, 30.4%; with HOP-92 NSCLC, -7.34% (active). The growth is 12% in the experiment on NCI-H522 lung, 26.4% in the experiment with A549/ATCC NSCLC, 60.8% with 786-0 renal and 5.86% (active) with COLO 205 colon.

Regarding `CCN1CCOC1C(C)C` (stereo not given), the growth with NCI-H23 lung is 102%; with NCI-H226 lung, 109%; in the experiment with NCI-H322M lung it was 103%; in the experiment with HOP-62 NSCLC it was 99.5%; with NCI-H460 lung, 107%; in the experiment on HOP-92 NSCLC, 114%. The growth is 97.1% in the experiment on NCI-H522 lung, 101% with A549/ATCC NSCLC, 94.2% in the experiment on 786-0 renal and 110% in the experiment with COLO 205 colon.

With `Cc1cnc(C=O)c2cccc([N+](=O)[O-])c12`, the growth in the experiment with NCI-H23 lung was 98.7%; in the experiment on NCI-H226 lung, 77.7%; in the experiment on NCI-H322M lung it was 103%; in the experiment on HOP-62 NSCLC it was 91.7%; in the experiment on NCI-H460 lung it was 106%; in the experiment with HOP-92 NSCLC, 61.2%. Besides, the growth was 96% in the experiment with NCI-H522 lung, 104% in the experiment with A549/ATCC NSCLC, 99.7% in the experiment with 786-0 renal and 106% in the experiment with COLO 205 colon.

As to `Cc1ccccc1[P+](Cc1ccccc1)(c1ccccc1)c1ccccc1`, the growth with NCI-H23 lung was 9.83% (active); in the experiment on NCI-H226 lung, 39.5%; in the experiment with NCI-H322M lung, 42.3%; in the experiment with HOP-62 NSCLC it was 32.3%; with NCI-H460 lung it was 17.5%; in the experiment on HOP-92 NSCLC it was -21.8% (active). Besides, the growth in the experiment with NCI-H522 lung was -15.8% (active); in the experiment on A549/ATCC NSCLC, 19.7%; with 786-0 renal, 43.7%; in the experiment on COLO 205 colon it was -56% (active).
